The values below come from publication PMC12136788.

B1: chr2:62099399:62099400:-_ENSG00000115484_ENST00000544079|hu_hu|FALSE|FALSE (ssRNA)
RNA: GGGAGUUCUACAGUCCGACGAUCGUAGGAUUCCAUACCACUCAGUGUUCGUGAAUAUUCAGUUAAUCGUAGGGCCAACUCUAUUUCUGGAGCACCACCUCCUGCAAUAAGAGCCCUCUUCUUCACUAAACAACGAAUAACACACAACAGAGGAUUGAGCAUCA
B2: chr13:30086970:30086971:-_ENSG00000139514_ENST00000380752|hu_mus|FALSE|FALSE (ssRNA)
RNA: GGGAGUUCUACAGUCCGACGAUCAGGCCCUGUGUAGGCUGGGGAAGUGUGCUACCACUAGGCUACACGCCUGUCCAGCCCCACUAACUCUUCCAUUCUCAAGAAUCUUCCAAAGCAGAGGAAAGACAGGGCCAUCAGUCUACCCAACAGAGGAUUGAGCAUCA
B3: 101904251_101904371_108_5pUTR_ENSMUSG00000058655_ENSMUST00000169681|mouse|control|control (ssRNA)
RNA: GGGAGUUCUACAGUCCGACGAUCGGAGAGAGAACGCAAAGGACCCGGAUGAGGCAGUCACGUGAUUAUAGCGGGCGCGACGGGCUUGGAGACGUGAAACCAGGAGGGGGCGGGGAGCCGAGGACGGAGGCAGAAGGCGGGGCGCAACAGAGGAUUGAGCAUCA
B4: 125499526_125499646_756_3pUTR_ENSMUSG00000091337_ENSMUST00000164756|mouse|control|control (ssRNA)
RNA: GGGAGUUCUACAGUCCGACGAUCCUGUGAGACCAAAGAGGAACGAUUUGGUCUUUUUCUCCUCGCGAUUCUCAGGUUUAACACUCCUCCUUCCUCGAUUCUCCUUUUCCACAAUGCAUGGUCAUUCACUGUCCCGUCUUCUAUCAACAGAGGAUUGAGCAUCA
B5: 19967392_19969057_911_3pUTR_ENSMUSG00000002428_ENSMUST00000002502|mouse|control|control (ssRNA)
RNA: GGGAGUUCUACAGUCCGACGAUCUCCCAGAAUGGUGGUAGUUCUUUACUGUUCUCUCGUGCGAUCAUCCAAGCUAGAGCUUGUUUUUGGUGUGGAAGCAACGGUGUUUCAAUAGCCUCAGCUGGUUCCAUUUCAACAGUUCUACAACAGAGGAUUGAGCAUCA
B6: chrX:21990627:21990628:+_ENSG00000102172_ENST00000404933|hu_hu|FALSE|FALSE (ssRNA)
RNA: GGGAGUUCUACAGUCCGACGAUCCACCCGCCCAGUACUGUCCUGACUCAAUUCUUUCAUUCUUUCCUCUACUUUGUUCAAAAUACUGUCGAUCUCUUCUUUGCCUUGCGCAUCACCAUCAUAACUCUGAAGGUCCAGCAACACCAACAGAGGAUUGAGCAUCA
B7: chr14:102516957:102516958:+_ENSG00000197102_ENST00000360184|hu_mus|motif|central (ssRNA)
RNA: GGGAGUUCUACAGUCCGACGAUCCCAUCAACCCUUCCACACCGUUAAGGAUGAAUGAAGGUUAAAUAUUGGGAGUUUCCGGUUCCAGAAAGAGGACUGGAGAAAAGUCUAGCUUUACUCAGUGCACAGAACGGCAACUCCACGCAACAGAGGAUUGAGCAUCA
B8: chr18:67943652:67943653:+_ENSMUSG00000079614_ENSMUST00000025421|mus_hu|FALSE|FALSE (ssRNA)
RNA: GGGAGUUCUACAGUCCGACGAUCAGUUGUCCUUUUAACCCAGUGGCUCUGUCCUCGCAGUUUAUCAUUUGAUUCUCCUACUAUUUCUUCCCAUACAGCAGCUGUUCGGUCAAAAGAACAGGAAGCCAAAACCUGCCCAAAUUCCAACAGAGGAUUGAGCAUCA
B9: chrX:20185780:20185781:-_ENSG00000177189_ENST00000379565|hu_mus|motif|central (ssRNA)
RNA: GGGAGUUCUACAGUCCGACGAUCUUUGGUUAUAGUAAACAGGACAGCGCUGGCCUCUCGCUCUGAGAAAAACUUCUGUCGGAGAAUCUUAUCCAGCAAUUCACCUCCUUUCAUAAGUUCUGUUACUACAUACACAUAUUUUCCCAACAGAGGAUUGAGCAUCA
B10: chr11:77843920:77843921:+_ENSMUSG00000037791_ENSMUST00000049167|mus_hu|motif|central (ssRNA)
RNA: GGGAGUUCUACAGUCCGACGAUCUUUUUUAUAUACAGAAUACAGGAAAGUUUCUGUAAAGUCUAAAACAUUACAAUUACGGUGUACAUUGGUACUGGUUGUGGGGGUGGGAGGAGAGGAGGGAACCAGGGGCAGGAGGAAGAGCAACAGAGGAUUGAGCAUCA
B11: chr1:167252050:167252051:+_ENSMUSG00000040836_ENSMUST00000111450|mus_mus|motif|central (ssRNA)
RNA: GGGAGUUCUACAGUCCGACGAUCGGAUACCAUUGAAGACAAGAGCCACAUGGUGGCUUCCCUUUCACAUCCACCAUCUCGGGUCCUCCUGAUGCCCCAGCCACAUCUCCAUCUGCUUCUAACGUGUGCUUUCGAAGCCUCGUUCAACAGAGGAUUGAGCAUCA
B12: chr12:96259795:96259796:+_ENSG00000139343_ENST00000266735|hu_hu|FALSE|FALSE (ssRNA)
RNA: GGGAGUUCUACAGUCCGACGAUCAAGGACAUUAUUACACCUUAUUAAAACUUCACCCAGAUGUCCAGACAAAGCUCCAUCUAUGUAUUCUUCUGUAUUUGCAAGCUGCAUGUUCAUGUAGCCAUCUACAGAUACCAGAUAGCCCAACAGAGGAUUGAGCAUCA
B13: 171526625_171526745_1071_3pUTR_ENSG00000117523_ENST00000495585|human|control|control (ssRNA)
RNA: GGGAGUUCUACAGUCCGACGAUCAGGUUAUAGCUGCAGCUGAAGUAGAGGCUGGAACUGAAGCUGAGACUGAGGCUGAGGCUGAAACUGGAGCUAAGGGUGAGGCUGGAACUGGAGCUGAGGUUGAGGCCAGAACUGGAGCUACAACAGAGGAUUGAGCAUCA

In all, about 24,000 sequences were measured (“enrichment r”: median about 0.99, highest 2% from about 3.7 on). These entries were drawn from the full list.

The target of this test is T1, UNK ZnF1-3 (human, UniProt Q9C0B0 31-174).
T1 sequence: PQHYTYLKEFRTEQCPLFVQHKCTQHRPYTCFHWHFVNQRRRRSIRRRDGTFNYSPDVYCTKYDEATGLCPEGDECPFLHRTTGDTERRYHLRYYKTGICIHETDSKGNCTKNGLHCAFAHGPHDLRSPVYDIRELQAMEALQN
The experiment in a line: nsRBNS (natural sequence RNA bind-n-seq); RBNS binding buffer (assumed for nsRBNS): 25 mM Tris pH 7.5, 150 mM KCl, 3 mM MgCl2, 0.01% Triton X-100, 500 ug/ml BSA, 20 U/ml SUPERase-In, 4 C; UNK is unkempt and MSI1 is Musashi-1; names of the RNAs are library labels; protein concentration not given here; high values mean tight binding.
In turn, B1 returned a binding signal of 1.13 enrichment R.
Then B2, with 1.02 enrichment R; and B3, with 3.03 enrichment R.
Then B4, with 0.473 enrichment R; and B5, with 0.75 enrichment R.
B6 had a binding signal of 0.997 enrichment R.
The figure for B7 is 1.11 enrichment R; for B8 it is 1.28 enrichment R.
Consider B9, for which the binding signal was determined as 0.794 enrichment R.
The figure for B10 is 1.66 enrichment R; for B11 it is 0.721 enrichment R.
The molecule B12 came in with a binding signal of 0.574 enrichment R.
In the case of B13, the binding signal was 2.07 enrichment R.
